Measurements: PubChem BioAssay AID1159580 (chemical genetic matrix, 2015)
About 2,000 (36%) of roughly 5,500 compounds were called active. Inconclusive results (about 18%) are left out. Cut-off read from the data, not from the text of the source: active = normalized growth mostly below about 0.91 (no sharp cut-off); inconclusive = no clear call, values can overlap the other calls; inactive = mostly above about 0.92. Some of the results follow.

Experiment: chemical genetic growth profiling, strain panel (AID 1159580);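 note: tested at 20 µM; growth read once vehicle control cultures reached saturation at 30 °C; 1 = growth at the plate median or of vehicle wells; lower values mean less growth of the strain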
Settings: growth OD

Measured: normalized growth

CC(C)=CCC/C(C)=C/CO
inactive: S. cerevisiae deletion strains, locus YJR075W, strain HOC1, hits give low values 1.01 | S. cerevisiae deletion strains, locus YKL009W, strain mrt4, hits give low values 0.918 | S. cerevisiae deletion strains, locus YKL068W, hits give low values 0.993 | S. cerevisiae deletion strains, locus YKL085W, strain MDH1 (second series), hits give low values 0.98 | S. cerevisiae deletion strains, locus YKL085W, strain MDH1, hits give low values 0.98 | S. cerevisiae deletion strains, locus YKL160W, strain elf1, hits give low values 1.01 | S. cerevisiae deletion strains, locus YKL190W, strain CNB1, hits give low values 1.01 | S. cerevisiae deletion strains, locus YKR001C, strain vps1, hits give low values 0.99 | S. cerevisiae deletion strains, locus YKR026C, strain gcn3, hits give low values 0.985 | S. cerevisiae deletion strains, locus YKR091W, strain srl3, hits give low values 0.986 | S. cerevisiae deletion strains, locus YLL001W, strain dnm1, hits give low values 0.994 | S. cerevisiae deletion strains, locus YLL026W, hits give low values 0.998 | S. cerevisiae deletion strains, locus YLL041C, strain sdh2, hits give low values 0.98 | S. cerevisiae deletion strains, locus YLR027C, strain aat2, hits give low values 0.996 | S. cerevisiae deletion strains, locus YLR039C, strain RIC1, hits give low values 1.01 | S. cerevisiae deletion strains, locus YLR058C, strain SHM2, hits give low values 1.01 | S. cerevisiae deletion strains, locus YLR102C, strain apc9, hits give low values 0.991 | S. cerevisiae deletion strains, locus YLR113W, strain HOG1, hits give low values 0.984 | S. cerevisiae deletion strains, locus YLR221C, strain rsa3, hits give low values 0.947 | S. cerevisiae deletion strains, locus YLR258W, strain gsy2, hits give low values 1 | S. cerevisiae deletion strains, locus YLR262C, strain YPT6 (second series), hits give low values 0.978 | S. cerevisiae deletion strains, locus YLR262C, strain YPT6, hits give low values 1.03 | S. cerevisiae deletion strains, locus YLR268W, strain sec22, hits give low values 0.966 | S. cerevisiae deletion strains, locus YLR320W, strain mms22, hits give low values 0.96 | S. cerevisiae deletion strains, locus YLR330W, strain CHS5, hits give low values 1.01 | S. cerevisiae deletion strains, locus YLR342W, strain FKS1 (second series), hits give low values 1.04 | S. cerevisiae deletion strains, locus YLR342W, strain FKS1, hits give low values 0.974 | S. cerevisiae deletion strains, locus YLR357W, strain rsc2, hits give low values 0.986 | S. cerevisiae deletion strains, locus YLR370C, strain arc18, hits give low values 0.983 | S. cerevisiae deletion strains, locus YLR371W, strain rom2, hits give low values 0.985 | S. cerevisiae deletion strains, locus YLR384C, strain iki3, hits give low values 0.981 | S. cerevisiae deletion strains, locus YLR418C, strain cdc73, hits give low values 0.975 | S. cerevisiae deletion strains, locus YML016C, strain PPZ1, hits give low values 1.02 | S. cerevisiae deletion strains, locus YML032C, strain rad52, hits give low values 0.991 | S. cerevisiae deletion strains, locus YML120C, strain ndi1, hits give low values 1.01 | S. cerevisiae deletion strains, locus YML124C, strain tub3, hits give low values 0.991 | S. cerevisiae deletion strains, locus YMR058W, strain fet3, hits give low values 0.972 | S. cerevisiae deletion strains, locus YMR078C, strain ctf18, hits give low values 0.98 | S. cerevisiae deletion strains, locus YMR125W, strain sto1, hits give low values 1.01 | S. cerevisiae deletion strains, locus YMR129W, hits give low values 0.994 | S. cerevisiae deletion strains, locus YMR205C, strain PFK2, hits give low values 1.01 | S. cerevisiae deletion strains, locus YMR223W, strain ubp8, hits give low values 1.01 | S. cerevisiae deletion strains, locus YMR231W, strain pep5, hits give low values 0.983 | S. cerevisiae deletion strains, locus YMR263W, strain SAP30, hits give low values 1.02 | S. cerevisiae deletion strains, locus YMR307W, strain GAS1, hits give low values 1.01 | S. cerevisiae deletion strains, locus YNL067W, strain RPL9B, hits give low values 1.01 | S. cerevisiae deletion strains, locus YNL071W, strain lat1, hits give low values 0.988 | S. cerevisiae deletion strains, locus YNL128W, strain TEP1, hits give low values 1.01 | S. cerevisiae deletion strains, locus YNL153C, strain GIM3, hits give low values 0.998 | S. cerevisiae deletion strains, locus YNL183C, strain NPR1, hits give low values 0.991 | S. cerevisiae deletion strains, locus YNL209W, strain ssb2, hits give low values 0.99 | S. cerevisiae deletion strains, locus YNL233W, strain BNI4, hits give low values 1.01 | S. cerevisiae deletion strains, locus YNL248C, strain rpa49, hits give low values 0.969 | S. cerevisiae deletion strains, locus YNL250W, strain rad50, hits give low values 0.992 | S. cerevisiae deletion strains, locus YNL271C, strain bni1, hits give low values 0.975 | S. cerevisiae deletion strains, locus YNL298W, strain CLA4, hits give low values 0.991 | S. cerevisiae deletion strains, locus YNL307C, strain MCK1, hits give low values 1 | S. cerevisiae deletion strains, locus YNL322C, strain KRE1 (second series), hits give low values 0.984 | S. cerevisiae deletion strains, locus YNL322C, strain KRE1, hits give low values 1.01 | S. cerevisiae deletion strains, locus YNR049C, strain mso1, hits give low values 0.984 | S. cerevisiae deletion strains, locus YNR052C, strain pop2, hits give low values 0.987 | S. cerevisiae deletion strains, locus YOL006C, strain TOP1, hits give low values 0.999 | S. cerevisiae deletion strains, locus YOL012C, strain htz1 0.813 | S. cerevisiae deletion strains, locus YOL147C, strain pex11, hits give low values 0.996 | S. cerevisiae deletion strains, locus YOR001W, strain rrp6, hits give low values 0.923 | S. cerevisiae deletion strains, locus YOR061W, strain CKA2, hits give low values 1.02 | S. cerevisiae deletion strains, locus YOR069W, strain VPS5, hits give low values 1.01 | S. cerevisiae deletion strains, locus YOR070C, strain gyp1, hits give low values 0.987 | S. cerevisiae deletion strains, locus YOR080W, strain dia2, hits give low values 0.987 | S. cerevisiae deletion strains, locus YOR083W, strain WHI5, hits give low values 1.02 | S. cerevisiae deletion strains, locus YOR106W, strain vam3, hits give low values 1.02 | S. cerevisiae deletion strains, locus YOR136W, strain idh2, hits give low values 0.994 | S. cerevisiae deletion strains, locus YOR144C, strain elg1, hits give low values 0.994 | S. cerevisiae deletion strains, locus YOR184W, strain ser1, hits give low values 0.949 | S. cerevisiae deletion strains, locus YOR231W, strain MKK1, hits give low values 0.983 | S. cerevisiae deletion strains, locus YOR265W, strain rbl2, hits give low values 0.989 | S. cerevisiae deletion strains, locus YOR270C, strain vph1, hits give low values 0.953 | S. cerevisiae deletion strains, locus YOR290C, strain snf2, hits give low values 1 | S. cerevisiae deletion strains, locus YOR316C, strain cot1, hits give low values 0.992 | S. cerevisiae deletion strains, locus YPL051W, strain arl3, hits give low values 0.996 | S. cerevisiae deletion strains, locus YPL055C, strain LGE1, hits give low values 1.04 | S. cerevisiae deletion strains, locus YPL078C, strain atp4, hits give low values 1.01 | S. cerevisiae deletion strains, locus YPL106C, strain sse1, hits give low values 0.977 | S. cerevisiae deletion strains, locus YPL240C, strain hsp82, hits give low values 0.99 | S. cerevisiae deletion strains, locus YPL241C, strain CIN2, hits give low values 1 | S. cerevisiae deletion strains, locus YPL256C, strain CLN2, hits give low values 1.05 | S. cerevisiae deletion strains, locus YPR119W, strain clb2, hits give low values 0.991 | S. cerevisiae deletion strains, locus YPR141C, strain kar3, hits give low values 0.991 | S. cerevisiae deletion strains, locus YPR163C, strain tif3, hits give low values 0.987 | S. cerevisiae deletion strains, locus YPR167C, strain met16, hits give low values 0.995 | S. cerevisiae deletion strains, strain wtn01, hits give low values 0.987 | S. cerevisiae strains, strain wild type, hits give low values 1.02
